# Test results reported in PubChem BioAssay (NCI).
# “And” between values parts separate entries of the source, which are not always exact repeats. Identical values can stand only once. About 79,000 compounds went through this panel and 15% of them were active in at least one assay; those are over-represented in the sample as a whole. A number with no mark means an inactive call. The source made the active and inactive calls. No stated cut-off is given here; in the data, active means growth inhibition above about 70%; inactive means the rest.
# Key:
# [1] = NCI Yeast Anticancer Drug Screen. Data for the rad50 strain (AID 155);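 further: 0% = growth of vehicle-only cultures of the same strain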; conditions: S. cerevisiae rad50 strain growth inhibition, stronger effect = higher value
# Procedure, shortened: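 Genetically altered yeast (DNA repair pathway); compound treatment; growth inhibition vs vehicle ctrl.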
# [2] = NCI Yeast Anticancer Drug Screen. Data for the mec2-1 strain (AID 157); conditions: S. cerevisiae mec2-1 strain, stronger effect = higher value
# Procedure, shortened: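 Growth inhibition is read against vehicle-treated controls after compound exposure of the mec2-1 yeast strain, which is defective in DNA damage repair or cell cycle control.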
# [3] = NCI Yeast Anticancer Drug Screen. Data for the sgs1 mgt1 strain (AID 161);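 further: 0% = growth of cultures given vehicle only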; conditions: S. cerevisiae sgs1 mgt1 strain, stronger effect = higher value
# Procedure, shortened: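 Yeast cells carrying a defined DNA-repair defect were exposed to test compounds. Growth inhibition was measured relative to vehicle-treated controls.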
# [4] = NCI Yeast Anticancer Drug Screen. Data for the cln2 rad14 strain (AID 165);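 further: 0% = growth equal to vehicle treated cultures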; conditions: S. cerevisiae cln2 rad14 strain, stronger effect = higher value
# Procedure, shortened: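 Growth inhibition, relative to vehicle-treated controls, is the read-out. The test organism is a yeast strain with defined genetic alterations, cln2 rad14.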
# [5] = NCI Yeast Anticancer Drug Screen. Data for the bub3 strain (AID 167); conditions: S. cerevisiae bub3 mutant strain, stronger effect = higher value
# Procedure, shortened: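 Yeast carrying a defined mutation is treated with each compound, and growth is compared with that of vehicle-exposed cells to give inhibition.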
# [6] = NCI Yeast Anticancer Drug Screen. Data for the mlh1 rad18 strain (AID 175); conditions: S. cerevisiae mlh1 rad18 strain growth inhibition, stronger effect = higher value
# Procedure, shortened: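 Cells of a genetically altered yeast strain, deficient in DNA damage repair, were treated with compound. Their growth was then compared with that of vehicle-treated cultures to give inhibition.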
# [7] = at 5.0 µM (retest, dose inferred, filed as 0.5)
# [8] = at 50.0 µM (retest, dose inferred, filed as 5.0)
Structure (SMILES),"growth inhibition [1, 7]","growth inhibition [1, 8]",growth inhibition ([1]; at 50.0 µM),"growth inhibition [2, 7]","growth inhibition [2, 8]",growth inhibition ([2]; at 50.0 µM),"growth inhibition [3, 7]","growth inhibition [3, 8]",growth inhibition ([3]; at 50.0 µM),"growth inhibition [4, 7]","growth inhibition [4, 8]",growth inhibition ([4]; at 50.0 µM),"growth inhibition [5, 7]","growth inhibition [5, 8]",growth inhibition ([5]; at 50.0 µM),"growth inhibition [6, 7]","growth inhibition [6, 8]",growth inhibition ([6]; at 50.0 µM)
COc1ccc(Br)cc1/C=C/[N+](=O)[O-],90% (active),99% (active),99.3% (active),90% (active),99% (active),99.2% (active),91% (active),99% (active),99.4% (active),83% (active),99% (active),77.8% (active),92% (active),99% (active),96.1% (active),92% (active),99% (active),98.7% (active)
c1cc2c(cc1NC1=NCCO1)CCCC2,14%,8%,-37%,6%,4%,-30%,-1%,34%,-6.4%,28%,21%,15.8%,-33%,-8%,-22.6%,15%,11%,-41.1%
C=Cc1ccccc1 (tested in a mixture with another compound),-1%,2%,16.1% and 1.1% and -7.7%,-6%,0%,-1.35% and 6.9% and -3.75%,-2%,-1%,-11.2% and -6.85% and -12.4%,-3%,3%,1.25% and -3.6% and 2.15%,-5%,-4%,23.4% and 14.5% and 6.1%,-1%,1%,12.4% and 31.1% and -6.6%
O=C1NC(=O)C([N+](=O)[O-])C(=O)N1,0%,-5%,62.9%,-14%,-4%,30.1%,9%,-8%,34.5%,29%,39%,48.5%,15%,43%,66.8%,10%,16%,18.8%
CC1(O)CC([CH2][Hg][I])OC([CH2][Hg][I])C1 (stereo not given),99% (active),99% (active),96.3% (active),99% (active),99% (active),98.3% (active),100% (active),99% (active),96% (active),99% (active),98% (active),98% (active),99% (active),98% (active),98.6% (active),99% (active),99% (active),91.6% (active)
CC(NCCN(C)C)C1CC2CCCCN2C1 (stereo not given),-8%,-30%,3.55%,-8%,-14%,11.9%,-13%,-28%,15.7%,-17%,-26%,41.1%,3%,1%,0.8%,-3%,19%,33%
c1ccc2c3ccn4cc5c(cc4c-3nc2c1)CCCC5,10%,97% (active),86.9% (active),23%,98% (active),86.6% (active),22%,98% (active),86.2% (active),6%,96% (active),73.2% (active),1%,97% (active),87% (active),26%,98% (active),85.2% (active)
CC1(C)N=C(N)N=C(N)N1CCCOc1ccc(NC(=O)c2ccc(S(=O)(=O)F)cc2)cc1,-3%,12%,20.2%,-6%,30%,49.5%,-2%,15%,47.8%,-3%,0%,-9%,-8%,-4%,-8.15%,-5%,7%,21.4%
CCCCC(CC)CNP(=S)(NCC(CC)CCCC)NCC(CC)CCCC (stereo not given),-3%,37%,58.9%,-3%,30%,9.55%,-4%,27%,6.25%,-2%,20%,35.8%,-5%,37%,13.4%,-5%,33%,69.1%
Oc1c(Cl)c(Cl)c(Cl)c(Cl)c1Cl,14% and 30%,99% (active) and 100% (active),80.8% (active) and 99% (active),16% and 23%,100% (active) and 99% (active),99.8% (active) and 99% (active),13% and 39%,98% (active) and 99% (active),97.5% (active) and 99.2% (active),15% and 30%,99% (active),99% (active),5% and 13%,99% (active),99.4% (active) and 99% (active),21% and 40%,99% (active),90% (active) and 99% (active)
